# For part of these data: Entries with a potency or affinity are not part of this list.
# Legend:
# Parameters in all cases: scale not given: direction of the effect not stated beside the values
# [1] = molecular target: Protein translocase subunit SecA (Escherichia coli (strain K12)) (UniProt P10408); assay: Assay to Identify E. coli SecA ATPase Inhibitors; format: functional; conditions: 30 µM
# [2] = molecular target: T1, Ubiquitin-activating enzyme e1, putative (Leishmania donovani (strain BPK282A1)) (UniProt E9BSI1); assay: Leishmania donovani Ubiquitin Activating Enzyme (LdE1); format: functional; conditions: 30 µM
# T1 sequence (whole entry): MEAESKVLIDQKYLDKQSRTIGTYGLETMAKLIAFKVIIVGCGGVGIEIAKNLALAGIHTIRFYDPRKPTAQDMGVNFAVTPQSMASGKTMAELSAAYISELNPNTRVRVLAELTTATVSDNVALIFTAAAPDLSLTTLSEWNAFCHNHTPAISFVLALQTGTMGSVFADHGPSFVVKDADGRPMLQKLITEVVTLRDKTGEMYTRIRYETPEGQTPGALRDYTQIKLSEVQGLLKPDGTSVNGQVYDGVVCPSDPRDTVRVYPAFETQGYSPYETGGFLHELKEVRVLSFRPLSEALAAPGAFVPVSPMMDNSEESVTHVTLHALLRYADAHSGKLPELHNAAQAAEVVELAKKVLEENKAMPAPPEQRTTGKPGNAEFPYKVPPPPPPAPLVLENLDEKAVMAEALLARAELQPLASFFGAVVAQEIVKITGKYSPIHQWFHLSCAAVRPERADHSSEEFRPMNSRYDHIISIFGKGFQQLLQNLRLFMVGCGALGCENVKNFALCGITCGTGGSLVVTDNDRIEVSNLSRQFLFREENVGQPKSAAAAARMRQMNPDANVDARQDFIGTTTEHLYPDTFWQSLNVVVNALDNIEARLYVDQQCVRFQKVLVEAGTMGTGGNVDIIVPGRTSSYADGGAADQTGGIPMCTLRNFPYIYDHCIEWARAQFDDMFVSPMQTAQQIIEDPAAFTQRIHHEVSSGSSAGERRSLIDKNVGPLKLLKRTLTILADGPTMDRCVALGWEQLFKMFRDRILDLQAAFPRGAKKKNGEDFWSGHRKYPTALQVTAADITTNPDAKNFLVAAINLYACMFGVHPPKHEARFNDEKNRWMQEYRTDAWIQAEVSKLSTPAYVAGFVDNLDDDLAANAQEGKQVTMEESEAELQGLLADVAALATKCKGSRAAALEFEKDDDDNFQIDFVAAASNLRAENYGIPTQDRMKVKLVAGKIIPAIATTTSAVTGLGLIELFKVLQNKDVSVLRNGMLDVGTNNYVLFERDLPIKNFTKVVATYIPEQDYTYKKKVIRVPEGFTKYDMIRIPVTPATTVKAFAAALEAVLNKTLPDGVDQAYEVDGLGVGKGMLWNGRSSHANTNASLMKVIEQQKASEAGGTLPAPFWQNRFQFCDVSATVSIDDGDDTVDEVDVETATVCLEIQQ
# [3] = molecular target: AMP-activated protein kinase, AMPK (Homo sapiens) (UniProt P54646+O43741+P54619+Q9UGJ0+Q9Y478+Q13131+Q9UGI9); assay: AMP-dependent Kinase enzyme assay. An in vitro enzyme assay that detects ADP turnover that is directly proportional to AMPK activity. This uses naive AMPK that is activated during the assay with MK-8722; format: functional; conditions: 30 µM
# [4] = molecular target: Sialic acid-binding Ig-like lectin 9 (Homo sapiens) (UniProt Q9Y336); assay: Hs-Siglec9 ALPHAscreen SOP 20170721; conditions: 10 µM
# Chain of Sialic acid-binding Ig-like lectin 9 (Homo sapiens) (Q9Y336 whole entry): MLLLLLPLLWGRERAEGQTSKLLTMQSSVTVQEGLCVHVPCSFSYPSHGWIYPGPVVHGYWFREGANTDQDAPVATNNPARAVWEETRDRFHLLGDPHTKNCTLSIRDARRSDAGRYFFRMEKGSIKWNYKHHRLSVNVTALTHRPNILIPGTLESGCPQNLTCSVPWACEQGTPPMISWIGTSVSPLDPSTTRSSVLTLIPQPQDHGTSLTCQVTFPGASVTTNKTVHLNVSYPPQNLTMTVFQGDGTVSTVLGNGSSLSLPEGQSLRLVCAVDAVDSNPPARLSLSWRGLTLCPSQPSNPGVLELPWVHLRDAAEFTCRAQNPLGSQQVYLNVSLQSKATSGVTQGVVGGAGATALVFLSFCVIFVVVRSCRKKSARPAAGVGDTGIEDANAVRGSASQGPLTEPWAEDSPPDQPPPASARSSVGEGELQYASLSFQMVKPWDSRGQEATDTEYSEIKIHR
# Trypanosoma cruzi = assay: Trypanosoma cruzi phosphomannomutase and mannose-1-phosphate guanylyltransferase assay; format: functional; conditions: 10 µM
# [5] = molecular target: T2, Arginase-2, mitochondrial (Homo sapiens) (UniProt P78540); assay: in vitro enzyme assay to detect the production of urea directly proportional to the activity of Arginase II; format: functional; conditions: 33.3 µM; further: in the data most compounds retested in dose-response had high values
# T2 sequence (whole entry): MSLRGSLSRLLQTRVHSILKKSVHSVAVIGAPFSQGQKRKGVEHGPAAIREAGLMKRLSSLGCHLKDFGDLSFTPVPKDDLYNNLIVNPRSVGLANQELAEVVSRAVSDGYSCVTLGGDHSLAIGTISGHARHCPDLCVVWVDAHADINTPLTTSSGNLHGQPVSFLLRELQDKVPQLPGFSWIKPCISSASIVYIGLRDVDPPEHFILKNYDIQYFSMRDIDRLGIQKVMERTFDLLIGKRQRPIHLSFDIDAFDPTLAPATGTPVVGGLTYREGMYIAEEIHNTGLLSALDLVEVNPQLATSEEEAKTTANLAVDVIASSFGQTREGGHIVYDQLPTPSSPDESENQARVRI
# [6] = molecular target: T3, Proteasome subunit beta (Trypanosoma cruzi) (UniProt O96673); assay: Trypanosoma cruzi proteasome chymotrypsin-like activity (TcProtChymo) assay.; further: in the data most compounds retested in dose-response had high values; format: functional; conditions: 9.37 µM
# T3 sequence (whole entry): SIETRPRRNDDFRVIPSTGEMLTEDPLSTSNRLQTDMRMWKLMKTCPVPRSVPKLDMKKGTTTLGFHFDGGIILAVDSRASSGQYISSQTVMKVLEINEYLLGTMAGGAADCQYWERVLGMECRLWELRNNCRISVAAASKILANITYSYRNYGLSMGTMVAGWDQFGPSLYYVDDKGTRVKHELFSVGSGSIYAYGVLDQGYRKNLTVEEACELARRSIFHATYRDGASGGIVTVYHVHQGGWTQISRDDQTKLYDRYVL
# Homo sapiens = species: Homo sapiens; assay: To identify inhibition of the IFN signalling (Jak-Stat) pathway via expression of an eGFP reporter gene under the control of an IFN-stimulated response element (ISRE) containing MxA promoter.; format: functional; conditions: 30 µM
# [7] = molecular target: T4, Tyrosyl-tRNA synthetase, putative (Trypanosoma cruzi (strain CL Brener)) (UniProt Q4DSP6); assay: Trypanosoma cruzi tyrosyl tRNA synthetase (TcYRS) _High Tyrosine SOP; format: functional; conditions: 30 µM; further: in the data most compounds retested in dose-response had high values
# T4 sequence (whole entry): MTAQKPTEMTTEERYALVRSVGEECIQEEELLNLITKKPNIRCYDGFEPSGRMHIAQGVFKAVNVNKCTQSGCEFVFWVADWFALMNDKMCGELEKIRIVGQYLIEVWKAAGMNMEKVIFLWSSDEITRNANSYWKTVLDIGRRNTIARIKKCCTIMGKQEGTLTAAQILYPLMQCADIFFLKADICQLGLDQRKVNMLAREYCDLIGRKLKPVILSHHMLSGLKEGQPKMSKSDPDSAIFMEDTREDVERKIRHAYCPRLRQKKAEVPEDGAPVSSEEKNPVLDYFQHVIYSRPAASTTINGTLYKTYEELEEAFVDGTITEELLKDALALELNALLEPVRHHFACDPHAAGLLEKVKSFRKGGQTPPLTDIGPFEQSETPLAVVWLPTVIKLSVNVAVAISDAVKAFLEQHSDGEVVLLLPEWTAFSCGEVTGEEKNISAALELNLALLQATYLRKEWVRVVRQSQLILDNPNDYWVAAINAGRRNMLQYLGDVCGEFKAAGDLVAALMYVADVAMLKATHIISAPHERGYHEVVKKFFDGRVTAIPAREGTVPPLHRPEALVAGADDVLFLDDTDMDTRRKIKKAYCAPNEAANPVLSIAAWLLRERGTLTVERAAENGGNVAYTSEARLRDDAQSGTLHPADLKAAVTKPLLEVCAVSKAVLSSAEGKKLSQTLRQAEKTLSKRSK
# [8] = molecular target: T4, Tyrosyl-tRNA synthetase, putative (Trypanosoma cruzi (strain CL Brener)); assay: Trypanosoma cruzi tyrosyl tRNA synthetase (TcYRS) SOP; format: functional; conditions: 30 µM
# [9] = molecular target: Chromo domain-containing protein 1 (Saccharomyces cerevisiae (strain ATCC 204508 / S288c) (Baker's yeast)) (UniProt P32657); assay: ScCHD-1 Enzyme Inhibition Assay; format: functional; conditions: 30 µM; further: in the data most compounds retested in dose-response had high values
# Chain of Chromo domain-containing protein 1 (Saccharomyces cerevisiae (strain ATCC 204508 / S288c) (Baker's yeast)) (P32657 whole entry, the tested form may be a part): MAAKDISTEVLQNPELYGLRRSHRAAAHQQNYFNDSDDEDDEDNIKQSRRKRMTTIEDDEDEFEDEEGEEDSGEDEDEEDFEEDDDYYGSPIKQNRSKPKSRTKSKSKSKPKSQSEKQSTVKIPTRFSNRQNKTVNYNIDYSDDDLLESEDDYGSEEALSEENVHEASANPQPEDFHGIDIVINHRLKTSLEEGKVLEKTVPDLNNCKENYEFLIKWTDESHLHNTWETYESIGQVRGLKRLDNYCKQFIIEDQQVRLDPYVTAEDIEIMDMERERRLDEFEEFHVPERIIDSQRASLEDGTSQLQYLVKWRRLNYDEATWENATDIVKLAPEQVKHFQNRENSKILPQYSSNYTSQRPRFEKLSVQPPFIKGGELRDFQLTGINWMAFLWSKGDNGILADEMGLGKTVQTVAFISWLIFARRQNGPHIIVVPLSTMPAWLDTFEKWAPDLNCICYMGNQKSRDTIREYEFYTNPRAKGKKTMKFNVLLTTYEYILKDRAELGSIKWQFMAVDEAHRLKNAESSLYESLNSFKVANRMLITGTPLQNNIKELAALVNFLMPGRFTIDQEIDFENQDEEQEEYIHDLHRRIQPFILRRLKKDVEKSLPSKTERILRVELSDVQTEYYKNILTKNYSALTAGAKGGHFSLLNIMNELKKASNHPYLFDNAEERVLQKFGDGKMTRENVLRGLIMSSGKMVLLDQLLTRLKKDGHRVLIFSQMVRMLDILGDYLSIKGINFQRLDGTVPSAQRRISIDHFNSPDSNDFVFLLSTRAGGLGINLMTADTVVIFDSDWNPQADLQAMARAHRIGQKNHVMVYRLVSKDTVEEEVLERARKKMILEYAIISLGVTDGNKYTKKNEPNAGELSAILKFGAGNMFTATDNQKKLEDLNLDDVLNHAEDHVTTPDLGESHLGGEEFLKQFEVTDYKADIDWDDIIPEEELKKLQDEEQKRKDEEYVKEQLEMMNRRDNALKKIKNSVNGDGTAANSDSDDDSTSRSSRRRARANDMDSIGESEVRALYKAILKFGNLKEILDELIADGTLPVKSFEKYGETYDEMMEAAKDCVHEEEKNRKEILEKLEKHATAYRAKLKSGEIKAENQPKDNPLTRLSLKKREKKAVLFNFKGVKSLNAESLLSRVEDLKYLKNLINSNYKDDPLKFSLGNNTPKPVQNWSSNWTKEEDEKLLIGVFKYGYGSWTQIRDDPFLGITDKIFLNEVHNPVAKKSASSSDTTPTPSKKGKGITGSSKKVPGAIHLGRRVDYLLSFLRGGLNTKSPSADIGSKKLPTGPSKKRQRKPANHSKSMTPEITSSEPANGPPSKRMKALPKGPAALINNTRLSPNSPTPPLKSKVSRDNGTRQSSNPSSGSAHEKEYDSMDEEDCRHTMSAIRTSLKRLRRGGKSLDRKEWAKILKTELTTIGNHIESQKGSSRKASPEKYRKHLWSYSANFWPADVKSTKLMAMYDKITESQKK
# Chain of Protein translocase subunit SecA (Escherichia coli (strain K12)) (P10408 whole entry): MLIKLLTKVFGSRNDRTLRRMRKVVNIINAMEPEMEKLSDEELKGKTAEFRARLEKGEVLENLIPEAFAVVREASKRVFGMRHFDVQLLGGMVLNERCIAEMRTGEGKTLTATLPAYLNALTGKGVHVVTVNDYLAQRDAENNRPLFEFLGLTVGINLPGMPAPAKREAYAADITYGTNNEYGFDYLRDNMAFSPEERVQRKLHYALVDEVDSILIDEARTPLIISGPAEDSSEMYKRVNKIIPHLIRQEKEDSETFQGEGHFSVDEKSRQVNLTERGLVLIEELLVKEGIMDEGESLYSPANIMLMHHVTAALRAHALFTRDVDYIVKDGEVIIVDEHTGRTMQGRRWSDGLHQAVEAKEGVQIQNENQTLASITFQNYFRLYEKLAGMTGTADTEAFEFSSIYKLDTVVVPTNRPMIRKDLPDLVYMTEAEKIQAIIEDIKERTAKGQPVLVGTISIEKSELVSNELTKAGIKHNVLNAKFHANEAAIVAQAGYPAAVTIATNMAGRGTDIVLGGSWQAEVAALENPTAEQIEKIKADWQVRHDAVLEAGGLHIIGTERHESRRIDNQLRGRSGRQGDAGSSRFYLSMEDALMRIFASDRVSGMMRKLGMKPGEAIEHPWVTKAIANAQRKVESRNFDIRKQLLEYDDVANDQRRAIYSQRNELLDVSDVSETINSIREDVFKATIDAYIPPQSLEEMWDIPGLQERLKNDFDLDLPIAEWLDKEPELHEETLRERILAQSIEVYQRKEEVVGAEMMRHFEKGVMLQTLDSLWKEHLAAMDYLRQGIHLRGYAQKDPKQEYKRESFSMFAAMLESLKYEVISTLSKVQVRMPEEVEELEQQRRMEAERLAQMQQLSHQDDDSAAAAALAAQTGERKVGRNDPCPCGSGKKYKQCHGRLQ
Structure (SMILES),Percent Effect [1],Percent Effect [2],Percent Effect [3],Percent Effect [4],Percent Effect (Trypanosoma cruzi),Percent Effect [5],Percent Effect [6],Percent Effect (Homo sapiens),Percent Effect [7],Percent Effect [8],Percent Effect [9]
COc1ccnc(N2CCN(C(=O)Cc3ccc(C)s3)CC2)n1,-2.28%,-2.6%,5.06%,8.15%,2.84%,-0.632%,13.8%,-7.95%,9.52%,25.9%,-9.7%
CC(C)N1Cc2c(C(=O)N3CCOCC3)nn(C)c2C1,-3.37%,-2.7%,4.04%,1.67%,-1.66%,0.955%,17.3%,-39.2%,-1.08%,5.13%,4.29%
COc1ccc(CN2C[C@@H](OCc3ccccn3)[C@H]3COC[C@H]32)cc1,-4.56%,-8.11%,-0.636%,-1.37%,-3.62%,6.05%,20.1%,22.6%,-1.08%,12.8%,2.02%
c1nc2n(n1)CC(NCc1nc(-c3ccsc3)no1)CC2 (centres undefined),-3.43%,0%,-5.33%,-3.06%,-1.02%,-0.554%,-5.92%,4.74%,2.97%,6.1%,7.25%
CNS(=O)(=O)c1cccc(C(C)NCc2cccc(OC)c2)c1 (centres undefined),-3.08%,-5.41%,4.16%,-2.94%,-4.3%,-0.417%,4.31%,11.2%,0%,-8.54%,-3.26%
Cc1nn(C)c(C)c1NC(=O)CN1CCc2c(nc(C(C)C)n2C)C1,-0.874%,8.11%,-7.75%,18.4%,7.34%,12.9%,7.93%,22.8%,5.82%,14.6%,-2.17%
CCn1ccnc1CN1CCN(C(C)C(=O)NC2CCCCC2)CC1 (centres undefined),-6.02%,5.26%,-1.96%,-3.82%,-7.71%,0.766%,5.68%,24.7%,-3.43%,-4.88%,5.81%
CC(C)c1n[nH]c(C2CN(C(=O)c3cccc4cn[nH]c34)CCO2)n1 (centres undefined),-1.73%,7.89%,4.13%,11.6%,2.33%,1.8%,4.32%,4.21%,2.46%,6.17%,-0.736%
CCc1cnc(N2CC3(CCN(C(=O)c4ccoc4)C3)C2)nc1,-7.71%,-10.4%,3.45%,3.13%,-2.46%,5.52%,9.65%,8.56%,-2.15%,-1.24%,-0.64%

# Source: ChEMBL document CHEMBL3988442, “University of Dundee, Small-Polar-MMV Screening Library” (2021)
